# Test results from paper PMC11006913.
# Residue numbers refer to the chain shown, from its start.
# Legend:
# Assay in all cases: PBM; 200 nM protein, PBS
# Conditions in all cases: dsDNA, one strand shown
# NKX2-5 [1] = biological target: NKX2-5 (Homo sapiens, UniProt P52952 125-210, R139K)
# VENTX [2] = biological target: T1, VENTX (Homo sapiens, UniProt O95231 78-163, R121Q)
# T1 sequence: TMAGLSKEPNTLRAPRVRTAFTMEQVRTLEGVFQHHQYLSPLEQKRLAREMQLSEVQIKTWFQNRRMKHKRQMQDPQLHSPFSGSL
# VENTX [3] = biological target: T2, VENTX (Homo sapiens, UniProt O95231 78-163)
# T2 sequence: T1 sequence with Q44R
# VENTX [4] = biological target: T3, VENTX (Homo sapiens, UniProt O95231 78-163, Y115F)
# T3 sequence: T1 sequence with Y38F, Q44R
# NKX2-5 [5] = biological target: NKX2-5 (Homo sapiens, UniProt P52952 125-210)
# NKX2-4 [6] = biological target: T4, NKX2-4 (Homo sapiens, UniProt Q9H2Z4 175-261, P217L)
# T4 sequence: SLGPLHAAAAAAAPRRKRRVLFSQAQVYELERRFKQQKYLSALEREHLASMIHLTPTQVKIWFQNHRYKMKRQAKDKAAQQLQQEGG
# NKX2-4 [7] = biological target: T5, NKX2-4 (Homo sapiens, UniProt Q9H2Z4 175-261, T231S)
# T5 sequence: T4 sequence with L43P, T57S
# NKX2-4 [8] = biological target: T6, NKX2-4 (Homo sapiens, UniProt Q9H2Z4 175-261)
# T6 sequence: T4 sequence with L43P
# NKX2-6 [9] = biological target: T7, NKX2-6 (Homo sapiens, UniProt A6NCS4 118-204, R150C)
# T7 sequence: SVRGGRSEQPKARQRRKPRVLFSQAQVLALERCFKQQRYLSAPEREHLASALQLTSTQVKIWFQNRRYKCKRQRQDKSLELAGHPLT
# NKX2-6 [10] = biological target: T8, NKX2-6 (Homo sapiens, UniProt A6NCS4 118-204)
# T8 sequence: T7 sequence with C33R
# NKX2-4 [11] = biological target: T9, NKX2-4 (Homo sapiens, UniProt Q9H2Z4 175-261, R246Q)
# T9 sequence: T4 sequence with L43P, R72Q
# NKX2-6 [12] = biological target: T10, NKX2-6 (Homo sapiens, UniProt A6NCS4 118-204, F151L)
# T10 sequence: T7 sequence with C33R, F34L
# NKX3-2 [13] = biological target: NKX3-2 (Homo sapiens, UniProt P78367 192-278, P234S)
# NKX3-2 [14] = biological target: NKX3-2 (Homo sapiens, UniProt P78367 192-278)
# HOXB4 [15] = biological target: HOXB4 (Homo sapiens, UniProt P17483 148-234)
# HOXB4 [16] = biological target: HOXB4 (Homo sapiens, UniProt P17483 148-234, V174I)
# ALX1 [17] = biological target: ALX1 (Homo sapiens, UniProt Q15699 118-204, L144V)
# ALX1 [18] = biological target: ALX1 (Homo sapiens, UniProt Q15699 118-204, L144R)
# ALX1 [19] = biological target: ALX1 (Homo sapiens, UniProt Q15699 118-204)
# ALX1 (Homo sapiens, UniProt Q15699 118-204), sequence (Q15699 118-204): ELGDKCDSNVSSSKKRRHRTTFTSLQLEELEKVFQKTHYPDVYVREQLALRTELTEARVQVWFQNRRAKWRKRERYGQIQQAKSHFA
# NKX2-5 (Homo sapiens, UniProt P52952 125-210, R139K), sequence (P52952 125-210 R139K): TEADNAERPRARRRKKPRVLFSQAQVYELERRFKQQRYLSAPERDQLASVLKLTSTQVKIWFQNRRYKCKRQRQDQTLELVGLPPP
# NKX3-2 (Homo sapiens, UniProt P78367 192-278, P234S), sequence (P78367 192-278 P234S): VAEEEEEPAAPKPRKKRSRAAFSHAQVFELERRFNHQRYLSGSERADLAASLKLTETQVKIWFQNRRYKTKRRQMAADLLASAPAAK
# NKX2-5 (Homo sapiens, UniProt P52952 125-210), sequence (P52952 125-210): as the sequence (P52952 125-210 R139K) above, with K15R counted along it
# NKX3-2 (Homo sapiens, UniProt P78367 192-278), sequence (P78367 192-278): as the sequence (P78367 192-278 P234S) above, with S43P counted along it
# ALX1 (Homo sapiens, UniProt Q15699 118-204, L144V), sequence (Q15699 118-204 L144V): as the sequence (Q15699 118-204) above, with L27V counted along it
# HOXB4 (Homo sapiens, UniProt P17483 148-234), sequence (P17483 148-234): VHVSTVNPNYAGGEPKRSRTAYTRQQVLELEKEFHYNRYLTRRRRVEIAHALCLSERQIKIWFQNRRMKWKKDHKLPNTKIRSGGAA
# HOXB4 (Homo sapiens, UniProt P17483 148-234, V174I), sequence (P17483 148-234 V174I): as the sequence (P17483 148-234) above, with V27I counted along it
# ALX1 (Homo sapiens, UniProt Q15699 118-204, L144R), sequence (Q15699 118-204 L144R): as the sequence (Q15699 118-204) above, with L27R counted along it
sequence,measurement,setting,value
ACCAGCTG,binding signal,NKX2-5 [1],"8.74 upbm affinity estimate (log intensity, higher = more binding, comparable within an allelic series)"
same,binding signal,VENTX [2],"7.92 upbm affinity estimate (log intensity, higher = more binding, comparable within an allelic series)"
same,binding signal,VENTX [3],"8.2 upbm affinity estimate (log intensity, higher = more binding, comparable within an allelic series)"
same,binding signal,VENTX [4],"8.14 upbm affinity estimate (log intensity, higher = more binding, comparable within an allelic series)"
same,binding signal,NKX2-5 [5],"9.02 upbm affinity estimate (log intensity, higher = more binding, comparable within an allelic series)"
GCACTTAA,binding signal,NKX2-5 [1],"13.1 upbm affinity estimate (log intensity, higher = more binding, comparable within an allelic series)"
same,binding signal,NKX2-4 [6],"12.6 upbm affinity estimate (log intensity, higher = more binding, comparable within an allelic series)"
same,binding signal,VENTX [2],"10.2 upbm affinity estimate (log intensity, higher = more binding, comparable within an allelic series)"
same,binding signal,VENTX [3],"10.9 upbm affinity estimate (log intensity, higher = more binding, comparable within an allelic series)"
same,binding signal,NKX2-4 [7],"13 upbm affinity estimate (log intensity, higher = more binding, comparable within an allelic series)"
same,binding signal,VENTX [4],"10.3 upbm affinity estimate (log intensity, higher = more binding, comparable within an allelic series)"
same,binding signal,NKX2-4 [8],"12.5 upbm affinity estimate (log intensity, higher = more binding, comparable within an allelic series)"
same,binding signal,NKX2-6 [9],"12 upbm affinity estimate (log intensity, higher = more binding, comparable within an allelic series)"
same,binding signal,NKX2-6 [10],"13.8 upbm affinity estimate (log intensity, higher = more binding, comparable within an allelic series)"
same,binding signal,NKX2-4 [11],"13.2 upbm affinity estimate (log intensity, higher = more binding, comparable within an allelic series)"
same,binding signal,NKX2-6 [12],"11.6 upbm affinity estimate (log intensity, higher = more binding, comparable within an allelic series)"
same,binding signal,NKX3-2 [13],"12.9 upbm affinity estimate (log intensity, higher = more binding, comparable within an allelic series)"
same,binding signal,NKX2-5 [5],"13 upbm affinity estimate (log intensity, higher = more binding, comparable within an allelic series)"
same,binding signal,NKX3-2 [14],"13.1 upbm affinity estimate (log intensity, higher = more binding, comparable within an allelic series)"
CACGCGTG,binding signal,NKX2-5 [1],"8.8 upbm affinity estimate (log intensity, higher = more binding, comparable within an allelic series)"
same,binding signal,HOXB4 [15],"7.77 upbm affinity estimate (log intensity, higher = more binding, comparable within an allelic series)"
same,binding signal,HOXB4 [16],"7.9 upbm affinity estimate (log intensity, higher = more binding, comparable within an allelic series)"
same,binding signal,NKX2-5 [5],"8.74 upbm affinity estimate (log intensity, higher = more binding, comparable within an allelic series)"
ATAAGTAC,binding signal,NKX2-5 [1],"12.9 upbm affinity estimate (log intensity, higher = more binding, comparable within an allelic series)"
same,binding signal,NKX2-4 [6],"12.6 upbm affinity estimate (log intensity, higher = more binding, comparable within an allelic series)"
same,binding signal,NKX2-4 [7],"13 upbm affinity estimate (log intensity, higher = more binding, comparable within an allelic series)"
same,binding signal,NKX2-4 [8],"12.5 upbm affinity estimate (log intensity, higher = more binding, comparable within an allelic series)"
same,binding signal,NKX2-6 [9],"12 upbm affinity estimate (log intensity, higher = more binding, comparable within an allelic series)"
same,binding signal,NKX2-6 [10],"13.6 upbm affinity estimate (log intensity, higher = more binding, comparable within an allelic series)"
same,binding signal,NKX2-4 [11],"13.1 upbm affinity estimate (log intensity, higher = more binding, comparable within an allelic series)"
same,binding signal,NKX2-6 [12],"10.9 upbm affinity estimate (log intensity, higher = more binding, comparable within an allelic series)"
same,binding signal,NKX3-2 [13],"12.5 upbm affinity estimate (log intensity, higher = more binding, comparable within an allelic series)"
same,binding signal,NKX2-5 [5],"12.7 upbm affinity estimate (log intensity, higher = more binding, comparable within an allelic series)"
CGGTCCAA,binding signal,NKX2-5 [1],"8.45 upbm affinity estimate (log intensity, higher = more binding, comparable within an allelic series)"
same,binding signal,NKX2-5 [5],"8.42 upbm affinity estimate (log intensity, higher = more binding, comparable within an allelic series)"
CGAACGCC,binding signal,NKX2-5 [1],"8.62 upbm affinity estimate (log intensity, higher = more binding, comparable within an allelic series)"
same,binding signal,ALX1 [17],"6.33 upbm affinity estimate (log intensity, higher = more binding, comparable within an allelic series)"
same,binding signal,ALX1 [18],"6.32 upbm affinity estimate (log intensity, higher = more binding, comparable within an allelic series)"
same,binding signal,ALX1 [19],"6.54 upbm affinity estimate (log intensity, higher = more binding, comparable within an allelic series)"
same,binding signal,NKX2-5 [5],"8.69 upbm affinity estimate (log intensity, higher = more binding, comparable within an allelic series)"
CACTTATG,binding signal,NKX2-5 [1],"13 upbm affinity estimate (log intensity, higher = more binding, comparable within an allelic series)"
same,binding signal,NKX2-4 [6],"12.6 upbm affinity estimate (log intensity, higher = more binding, comparable within an allelic series)"
same,binding signal,NKX2-4 [7],"13 upbm affinity estimate (log intensity, higher = more binding, comparable within an allelic series)"
same,binding signal,NKX2-4 [8],"12.5 upbm affinity estimate (log intensity, higher = more binding, comparable within an allelic series)"
same,binding signal,NKX2-6 [9],"12.2 upbm affinity estimate (log intensity, higher = more binding, comparable within an allelic series)"
same,binding signal,NKX2-6 [10],"13.8 upbm affinity estimate (log intensity, higher = more binding, comparable within an allelic series)"
same,binding signal,NKX2-4 [11],"13.1 upbm affinity estimate (log intensity, higher = more binding, comparable within an allelic series)"
same,binding signal,NKX2-6 [12],"11.2 upbm affinity estimate (log intensity, higher = more binding, comparable within an allelic series)"
same,binding signal,NKX3-2 [13],"12.8 upbm affinity estimate (log intensity, higher = more binding, comparable within an allelic series)"
same,binding signal,NKX2-5 [5],"13 upbm affinity estimate (log intensity, higher = more binding, comparable within an allelic series)"
same,binding signal,NKX3-2 [14],"12.9 upbm affinity estimate (log intensity, higher = more binding, comparable within an allelic series)"
AAGTACCT,binding signal,NKX2-5 [1],"12.6 upbm affinity estimate (log intensity, higher = more binding, comparable within an allelic series)"
same,binding signal,NKX2-4 [6],"12.5 upbm affinity estimate (log intensity, higher = more binding, comparable within an allelic series)"
same,binding signal,NKX2-4 [7],"12.9 upbm affinity estimate (log intensity, higher = more binding, comparable within an allelic series)"
same,binding signal,NKX2-4 [8],"12.4 upbm affinity estimate (log intensity, higher = more binding, comparable within an allelic series)"
same,binding signal,NKX2-6 [9],"11.7 upbm affinity estimate (log intensity, higher = more binding, comparable within an allelic series)"
same,binding signal,NKX2-6 [10],"13.4 upbm affinity estimate (log intensity, higher = more binding, comparable within an allelic series)"
same,binding signal,NKX2-4 [11],"12.9 upbm affinity estimate (log intensity, higher = more binding, comparable within an allelic series)"
same,binding signal,NKX2-6 [12],"10.6 upbm affinity estimate (log intensity, higher = more binding, comparable within an allelic series)"
same,binding signal,NKX3-2 [13],"12.6 upbm affinity estimate (log intensity, higher = more binding, comparable within an allelic series)"
same,binding signal,NKX2-5 [5],"12.4 upbm affinity estimate (log intensity, higher = more binding, comparable within an allelic series)"
same,binding signal,NKX3-2 [14],"12.6 upbm affinity estimate (log intensity, higher = more binding, comparable within an allelic series)"
